# Bioassay records: PubChem, National Center for Advancing Translational Sciences (NCATS)
# NS1 function inh – qHTS Assay for Inhibitors of Influenza NS1 Protein Function; Potency, µM (doses to about 46.1 µM), for the others: at the highest dose activity, positive = more growth; actives 0.4% (n = 270,000); AID 2326, 2010; calls by dose curve; note: actives are rising curves; nearly all actives have a fitted effect of over 50% in size
#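 Read-out: OD600 growth recovery of NS1-expressing budding yeast. Cells grown overnight at 30C in -URA glucose medium, washed, resuspended and diluted 1:100 in 2% galactose assay medium, pH 6.0. Same strain lacking NS1 served as positive control.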
# Pf growth 96h – Primary qHTS for delayed death inhibitors of the malarial parasite plastid, 96 hour incubation; Potency, µM (series often up to 28.7 µM), for inactives: at the highest dose activity change, negative = inhibition, hits mostly inhibitors; P. falciparum luciferase reporter growth, 96 h; actives 6.9% (n = 320,000); note: % is set by controls: 0 for no effect and ±100 for the full control effect
#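 Erythrocytes infected with luciferase-expressing P. falciparum were dispensed at 2% hematocrit and 0.05% parasitemia (final), then incubated with compounds 96 hours at 37 C in 5% CO2. Luminescence after detection reagent addition reported growth.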
# VACV mCherry inh – qHTS for Stage-Specific Inhibitors of Vaccinia Orthopoxvirus: mCherry Reporter Primary qHTS. Vaccinia virus mCherry reporter infection, fluorescence. Potency, µM (titrated, usually from 36.5 µM), without a hit: at the highest dose activity change, negative = inhibition, usual class: inhibitors. actives 0.63% (n = 310,000). AID 720579, 2013; calls by dose curve; tested in A549 cells; note: % is set by controls: 0 for no effect and ±100 for the full control effect; nearly all actives have a fitted effect of over 35% in size
# Pf growth 48h – Primary qHTS for delayed death inhibitors of the malarial parasite plastid, 48 hour incubation; P. falciparum luciferase growth in erythrocytes, 48 h; Potency, µM (series often up to 28.7 µM), for inactives: top-dose activity change, negative = inhibition, most hits filed as inhibitors; actives 5.9% (n = 310,000); note: % is set by controls: 0 for no effect and ±100 for the full control effect
#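 In quantitative HTS format, infected erythrocytes bearing luciferase-reporter parasites were treated for a single generation at 37 C. Luminescence after adding detection reagent served as the growth measure.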
# HCV inh – qHTS Assay for Inhibitors of Hepatitis C Virus (HCV); Huh7.5.1 HCVcc-Cre infection, luciferase reporter, 44 h; Potency, µM (titrated, usually from 41.8 µM), for the others: top-dose activity change, negative = inhibition, most hits filed as inhibitors; actives 3.4% (n = 340,000); AID 651820, 2012; note: % is set by controls: 0 for no effect and ±100 for the full control effect
#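 HCVcc-Cre virus at an moi near 0.5 was added right after compound to cells cultured 4 h from seeding (1,000 cells/well). Luciferase activity was determined 44 h later, 15 min after substrate addition at RT.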
# VACV Venus inh – qHTS for Stage-Specific Inhibitors of Vaccinia Orthopoxvirus: Venus Reporter Primary qHTS. actives 0.46% (n = 330,000). AID 720580, 2013. Vaccinia virus Venus reporter expression, fluorescence. Potency, µM (series often up to 36.5 µM), inactives show top-dose activity change, negative = inhibition, hits mostly inhibitors; calls by dose curve; tested in A549 cells; note: % is set by controls: 0 for no effect and ±100 for the full control effect; nearly all actives have a fitted effect of over 30% in size
# The depositor's hits bear a star; i = inactive; ? = inconclusive; . = no result shown. Shown are actives, neighbours in structure and some others; about 11% of the full set was active somewhere. Unless noted, calls come from the whole dose curve; as a rule, active = well fitted inhibition curve with a large enough effect; inconclusive = small, poorly fitted or top-dose-only effect, or another doubt; inactive = no such curve, though single readings can be large or run the other way. Potency is the fitted concentration of half-maximal effect.
SMILES,NS1 function inh,Pf growth 96h,VACV mCherry inh,Pf growth 48h,HCV inh,VACV Venus inh
CCC1CCC2(CC1)NC(CO)(CO)CO2 (configuration not stated),-6%,62%,i,-4%,-5%,-10%
COc1cccc(OCC(=O)O/N=C(\N)c2ccc(OC)c(OC)c2)c1,1%,6.6µM*,-1%,15%,?,-21%
Cc1ccc(N=Nc2cc(C)ccc2O)c(C)c1,3%,68%,.,100%,7%,.
CC(NC(=O)CSc1n[nH]c(=O)n1C1CC1)C12CC3CC(CC(C3)C1)C2 (configuration not stated),-3%,.,.,-15%,6%,.
O=C(OCc1ccc(Br)cc1)c1cccc(S(=O)(=O)N2CCCC2)c1,.,10µM*,i,?,?,-13%
COc1cc(NC(=O)N2CCc3nc(NCc4cccc(Oc5ccccc5)c4)ncc3C2)cc(OC)c1OC,.,.,10µM*,.,.,?
Cc1ccc(-n2cc(CNCCCn3ccnc3C)c(-c3ccc(F)cc3)n2)cc1,0%,23%,?,2.3µM*,?,?
Cc1ccccc1-c1nn(-c2ccc(F)cc2F)cc1CNCCN(C)C,8%,13µM*,-9%,?,-16%,-3%
COc1cc(NC(=S)NCCc2ccccc2)c(OC)cc1NC(=O)C(C)C,-64%,?,.,-16%,-10%,.
COc1ccc(C(=O)N2CCc3ccc(NC(=O)c4ccccn4)cc3C2)cc1F,-32%,-11%,.,?,11µM*,.
CCc1ccc(NC(=O)CCNS(=O)(=O)c2ccc3c(c2)oc(=O)n3C)cc1,.,.,-8%,.,.,2%
COc1ccc2cc(C=O)n(C)c2c1,.,?,i,14%,4%,-2%
COC(=O)C(O)(CC(=O)Nc1cc(OC)c(OC)c(OC)c1)C(F)(F)F (configuration not stated),2%,?,.,6%,?,-4%
CN(C)S(=O)(=O)c1ccc(N2CCCC2)c(C(=O)OCC(=O)N2CCN(c3ccccc3)CC2)c1,.,13%,-2%,15µM*,-3%,-16%
CCCC[C@H]1COCCS(=O)(=O)N1Cc1ccc(F)cc1,-13%,3%,-6%,12%,15%,-9%
COc1ccc(NC(=O)CSc2nc3ccccc3c(=O)n2CCCN2CCCCC2)c(OC)c1,19%,9.3µM*,-27%,.,-28%,-13%
CCc1ccc(-n2nc(C)c3c(C)cc(=O)n(CC(=O)N(CC)Cc4ccccc4)c32)cc1,.,.,-3%,.,.,-2%
O=S(=O)(c1cccc(F)c1)N1CCc2sccc2C1c1ccc(OC(F)(F)F)cc1 (configuration not stated),1%,?,-30%,13µM*,?,-21%
Cc1ccc(C)c(N(C)C(=O)c2cc3c(=O)[nH]c4ccc(C)cc4c3s2)c1,8%,?,.,10µM*,8.9µM*,.
CCCC1(c2ccccc2)NC(=O)N(CC(=O)N2CC(=O)Nc3ccccc32)C1=O (configuration not stated),.,?,.,2.9µM*,19%,.
CC(=O)c1ccc(OCC(=O)Nc2c(C)nn(-c3ccccc3)c2C)cc1,.,?,?,?,-28%,-16%
CS(=O)(=O)c1ccc(C(=O)OCc2nnc(-c3ccccc3)o2)cc1[N+](=O)[O-],-36%,2%,-17%,0%,?,?
CCn1c(C(=O)O)c(CC(=O)Nc2cccc(C(F)(F)F)c2)c2ccccc21,11%,0.74µM*,.,-7%,5%,.
C/C=C(\C)C(=O)OC1CC(C)(C)C[C@H]2C3=CC[C@@H]4[C@@]5(C)CCC(O[C@@H]6O[C@@H](C(=O)O)[C@@H](O)C(O[C@@H]7OC[C@H](O)[C@@H](O)[C@@H]7O[C@@H]7OC(CO)C(O)[C@@H](O)[C@@H]7O)C6O[C@@H]6OC(CO)C(O)C(O)C6O)[C@@](C)(CO)[C@@H]5CC[C@]4(C)[C@]3(C)CC(O)[C@@]12CO (some centres not stated),.,.,-8%,.,11µM*,?
COc1ccccc1N1C(=O)CC(Sc2nccc(C)n2)C1=O (configuration not stated),7%,2%,-21%,16%,23%,-6%
SMILES,NS1 function inh,Pf growth 96h,VACV mCherry inh,Pf growth 48h,HCV inh,VACV Venus inh
Cn1c(C(=O)N2CCN(c3ccccc3F)CC2)cc2c(=O)n(C)c3ccccc3c21,3%,.,.,.,.,.
Cc1ccccc1NC(=O)c1ccc(C)c(S(=O)(=O)N2CCN(C)CC2)c1,3%,18%,.,-24%,13%,.
CSC(=O)NC12CC3CC(CC(C)(C3)C1)C2,-8%,?,.,11%,11%,.
O=C(CSc1nnc(Cn2nnc3ccccc32)o1)Nc1cccc(Cl)c1,0%,119%,-14%,13%,17%,-10%
O=C(NCCc1ccccc1)C1CC(=O)N(c2ccc3c(c2)OCCO3)C1 (configuration not stated),.,-2%,-9%,?,?,-5%
COc1ccc(C(C)=O)cc1COC(=O)c1c(C)nn(-c2ccccc2)c1C,1%,?,.,?,?,.
N=C1c2ccccc2CN1c1ccc(F)c([N+](=O)[O-])c1,-2%,?,?,12µM*,-11%,-2%
CCCSc1nnc(CSc2nc(C)cc(C)n2)n1C,.,10µM*,-8%,-12%,24%,-3%
Nc1ccc(Nc2nc3ccccc3[nH]2)cc1,12%,0%,-8%,?,11%,-6%
Cc1cc(NC(=O)c2ccc(Cn3nc(C)c(Br)c3C)o2)no1,-3%,21%,-9%,?,-13%,-4%
Cc1cc(C)n2nc(C(=O)N/N=C/c3ccccc3Cl)nc2n1,4%,-20%,-9%,-5%,-2%,-17%
O=C(CN(Cc1ccccc1)S(=O)(=O)c1ccc(F)cc1)NCCC1=CCCCC1,-47%,77%,.,?,?,.
CCCCNC(=O)C(C1CCCCC1)N(CCN(C)C)C(=O)CCCN1C(=O)NC(c2ccc(-c3ccccc3)cc2)C(C(=O)OCc2ccccc2)=C1C (configuration not stated),.,.,.,.,10µM*,.
O=C(NCCN1CCOCC1)C(=O)NCC1CCCO1 (configuration not stated),12%,0%,i,15%,29%,-9%
O=C(Nc1cc2c3c(c1)CC(=O)N3CCC2)c1ccccc1Br,.,49%,-6%,-11%,10µM*,-26%
C/C=C/C(=O)N1c2ccc(C)cc2C(C)=CC1(C)C,-53%,40%,.,90%,-2%,.
